In the supplement of paper PMC9492666:
Where a name gives a salt, the structure may show the parent alone.

Tests used:
HCC1937 = experiment: relative cell viability, compound alone, vs DMSO (fraction of DMSO control); higher = less growth inhibition; conditions: 72 h
MDA-MB-231 = experiment: as above; conditions: 72 h
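Also: viability read out with the CCK-8 kit in 96-well plates, screening a set of 303 compounds acting on lipid metabolism targets.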

Structure (SMILES)	relative cell viability (HCC1937)	relative cell viability (MDA-MB-231)
O=C(Nc1cnccc1Cl)N1CCN(Cc2ccc3c(c2)OC(F)(F)O3)CC1	0.747	0.771
CCN(CC)c1ccc(C=NNC(=O)c2ccncc2)c(O)c1	0.4	0.624
COc1ccc2[nH]cc(CCNC(C)=O)c2c1 [Melatonine]	0.76	0.783
Cc1cnc(C(=O)NCCc2ccc(S(=O)(=O)NC(=O)NC3CCCCC3)cc2)cn1 [Glipizide]	0.679	0.817
CCCCCC=CC(=O)CCc1ccc(O)c(OC)c1 [6-Shogaol]	0.937	0.978
O=S(=O)(Nc1ccc(C(O)(C(F)(F)F)C(F)(F)F)cc1)c1cccs1	1.1	1.03
COc1cccc(-n2c(=O)[nH]c3cc(Cl)n(-c4ccc(-c5cccc(OC)c5O)cc4)c3c2=O)c1	0.835	0.903
CC(C)Cc1ccc([C@H](C)C(=O)O)cc1 [Dexibuprofen]	1.36	0.905
O=C(CCCCc1ccc2c(c1)OCO2)N1CCCCC1	0.608	0.838
Cc1nc(-c2nc(-c3ccc(OC(F)(F)F)cc3)no2)nn1Cc1cccc(N2CCC(S(C)(=O)=O)CC2)c1	0.93	0.775
CC[C@@H]1/C=C(\C)C[C@H](C)C[C@H](OC)[C@H]2O[C@@](O)(C(=O)C(=O)N3CCCC[C@H]3C(=O)O[C@H](/C(C)=C/[C@@H]3CC[C@@H](O)[C@H](OC)C3)[C@H](C)[C@@H](O)CC1=O)[C@H](C)C[C@@H]2OC [Ascomycin]	0.185	0.236
O=C(Nc1cccnn1)N1CCC(=Cc2cccc(Oc3ccc(C(F)(F)F)cn3)c2)CC1	1.15	0.987
CCCCCCCCCCCCCCCC(=O)NCCO [Palmidrol]	1.39	1.13
CC(=O)Nc1nc(C)c(S(=O)(=O)Nc2ccc(C(O)(C(F)(F)F)C(F)(F)F)cc2)s1	1.29	1.24
CN1CCN(c2ccc(/C=C(\C#N)c3ccccc3Br)cc2)CC1 [DG172 (dihydrochloride)]	0.933	0.965
C[C@]12C=CC(=O)N[C@@H]1CC[C@@H]1[C@@H]2CC[C@]2(C)[C@@H](C(=O)Nc3cc(C(F)(F)F)ccc3C(F)(F)F)CC[C@@H]12 [Dutasteride]	0.798	0.777
NC(CO)C(=O)O (racemic) [DL-Serine]	0.683	0.77
CN1CCN(C(=O)C2C(C(=O)O)[C@H]3CC[C@@H]2O3)CC1 (stereo partly drawn)	0.568	0.616
CCC(=O)O[C@]1(C(=O)SCF)[C@H](C)C[C@H]2[C@@H]3C[C@H](F)C4=CC(=O)C=C[C@]4(C)[C@@]3(F)[C@@H](O)C[C@@]21C [Fluticasone propionate]	1.34	0.813
